Each structure is given as a SMILES string. Potency and affinity values are given separately. Unmarked numbers belong to inactive results.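 Rule for the calls: active = polarization signal falls with dose and the fitted half-maximal concentration is at or below ten times the sample's top valid dose; inconclusive = flat curve at 30 to 70% inhibition, or poor fit; inactive = signal rises, flat within 30%, or potency beyond limit.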

The test addresses Golgi-associated PDZ and coiled-coil motif-containing protein (Homo sapiens) (UniProt Q9HD26). The test can be described thus: potency against CAL PDZ-peptide interaction – biochemical, fluorescence polarization, Cerulean-tagged CAL PDZ, cherry-picks, dose response (AID 504773).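 Note: 0% = DMSO neutral wells and -100% = excess unlabeled competitor peptide wells.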 The settings on record: CAL PDZ-peptide binding, 1 h; series mostly up to 50 µM; activity change, negative = inhibition: at the top concentration. Background: In fluorescence polarisation assays a small probe gives low polarisation when free and higher when bound to something large.
With `CCCOc1ccc(CC(=O)N/N=C\c2ccc(F)cc2)cc1`, the “activity change, negative = inhibition” value was 24.2%.
The value for `CCC(=O)c1ccc(N2CCC(C)CC2)c(F)c1` was 14.7%; that for `COc1ccc(C(=O)c2ccc(C)cc2)c(OC)c1OC` was 6.19%.
For `O=[N+]([O-])c1ccccc1/C=N/Nc1nc(N2CCCC2)nc(N2CCCC2)n1` the value was 7.89%; for `CCC(=O)Nc1ccc(S(=O)(=O)NCc2ccco2)cc1`, -9.94%.
The value for `Cc1ccc(NC(=O)CN(C)C(=S)NC2CC2)cc1` was -2.76%.
For `COc1cc(S(=O)(=O)n2nc(C)cc2C)ccc1Cl`, the “activity change, negative = inhibition” value is -59%.
For `C/C(=N/N1CCN(c2ccccn2)CC1)c1ccc([N+](=O)[O-])cc1` the value was 2.05%; for `O=C1c2ccccc2C(=O)N1CSc1nnnn1-c1ccccc1`, 13.4%; for `CC1CCN(C(=O)COC(=O)c2cccs2)CC1`, -53.2%.
As to `O=C(CNCc1ccccc1)Nc1ccc(F)cc1`, the “activity change, negative = inhibition” value is 8.72%.
For `O=C(O)c1cccc(Nc2ccc([N+](=O)[O-])cn2)c1` the value was 18.4%.
With `O=C(Nc1ccccc1Cl)Nc1cccnc1Cl`, the “activity change, negative = inhibition” value is -19.9%.
`CC(=O)Nc1ccc(N/C=C/C(=O)c2ccccc2)cc1`: the “activity change, negative = inhibition” value is 14.7%.
Turning to `O=C(O)CCCC(=O)N1N=C(c2ccccc2)CC1c1ccc2c(c1)OCO2` (stereo unspecified), the “activity change, negative = inhibition” value was -37.2%.
The value for `CC(=O)NC(Cc1ccccc1)C(C)=O` (stereo unspecified) was 13.7%; that for `C/C(CC(=O)Nc1ccc(C)c(Cl)c1)=N\NC(=O)Cc1cnc(N)s1` was 14.7%.
As to `CCN(CC)S(=O)(=O)c1cc(C(=O)Oc2ccccc2OC)ccc1OC`, the “activity change, negative = inhibition” value was 14.1%.
For `COCCCNC(=O)c1cc(S(=O)(=O)N2CCOCC2)ccc1SCc1cccc(OC)c1OC` the value was -5.41%; for `Cc1ccc(-n2c(SCC(N)=O)nnc2-c2ccco2)cc1`, -58.1%; for `COCCOC(=O)c1c(C)oc2ccc(OS(C)(=O)=O)cc12`, -40.2%.
For `CCNS(=O)(=O)c1ccc(CCC(=O)N2CCCC2)cc1` the value was 5.15%; for `O=C(COC(=O)c1cccnc1Cl)Nc1ccc2c(c1)OCO2`, 2.18%; for `Cc1ccc(C(=O)NC(=S)N2CCN(c3cc(C)ccc3C)CC2)cc1`, -8.14%.
Turning to `CCc1nc2ccccc2c(C(=O)Oc2cccc3cccnc23)c1C`, the “activity change, negative = inhibition” value was 9.12%.
`COc1ccc(C(=O)Nc2nccs2)cc1`: the “activity change, negative = inhibition” value is 19.6%.
The value for `Cc1cc(SCC(=O)OCC(=O)c2c(N)n(C)c(=O)n(C)c2=O)c(C)cc1Br` was -4.31%; that for `Cc1ccc(Cl)c2c(N=Nc3ccccc3)c(O)[nH]c12` was 19%.
The value for `O=C(CN(Cc1ccccc1)S(=O)(=O)c1ccc(F)cc1)NCCC1=CCCCC1` was 28.8%; that for `Cn1c(=O)c2c(nc(SCC(=O)NCC3CCCO3)n2Cc2ccc(F)cc2)n(C)c1=O` (stereo unspecified) was -69.9%; that for `CCCOc1ccc(S(=O)(=O)Nc2ccccn2)c2ccccc12` was -8.7%.
For `COc1cccc(CN2CCN(C3CSCCSC3)CC2CCO)c1` (stereo unspecified) the value was 6.69%; for `Fc1ccc(-n2c(-c3ccc4ccccc4n3)n[nH]c2=S)cc1Cl`, -6.43%; for `CCOC(=O)Cn1ncn(-c2ccc(OC(F)(F)F)cc2)c1=O`, 8.25%.
Consider `CCN1CCN(S(=O)(=O)c2ccc(OC)c3ccccc23)CC1`, for which the “activity change, negative = inhibition” value is 7.59%.
The value for `CCC(C(=O)NN1C(=O)c2ccccc2C1=O)c1ccccc1` (stereo unspecified) was -29.2%.

(Values after PubChem BioAssay AID504773 (Broad Institute, 2011).)
